Measured values from PubChem BioAssay AID454 (Sanford-Burnham Center for Chemical Genomics, 2006).
Hit rate of the full screen: of about 10,000 compounds, about 25 (0.2%) were called active.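 How the source made its calls: active means compound among top-ranked inhibitors of TNF-induced VCAM-1 adhesion protein staining, with the hit upheld by image or statistical review; inactive means the rest, including hits rejected on review.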 For the sample, actives were picked, then their nearest neighbours and some compounds at random.

Test: suppression of endothelial VCAM-1 upregulation – cell-based, plate reader, pooled HUVEC, TNFa stimulus (AID 454)
Conditions: HUVEC TNFa-induced VCAM-1 surface immunofluorescence; active compounds read high,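 compound tested at 5 µM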

inhibition, inactive:
CCOC(=O)CSc1nc2cccnc2n1-c1ccc(F)cc1
CCOC(=O)c1sc(NS(=O)(=O)c2ccc(NC(C)=O)cc2)nc1C
COc1cccc(Cn2c(Oc3ccccc3)nc3c2c(=O)n(C)c(=O)n3C)c1
CCOC(=O)N1CCN(C(=O)COc2cc(=O)n(C)c3ccccc23)CC1
Cc1cc2oc(=O)cc(CN3CCCCC3)c2cc1C(C)C
Cc1nnc(SCCn2c(N3CC(C)CC(C)C3)nc3c2c(=O)n(C)c(=O)n3C)s1 (configuration not stated)
CC(=O)N1CCN(c2ccc(N=Cc3c(O)n(Cc4ccccc4)c(=O)[nH]c3=O)cc2)CC1
CCOC(=O)c1[nH]c2ccc(C)cc2c1NC(=O)CN1CCCCC1
CCc1nnc2c3cnn(-c4ccccc4)c3ncn12
Cc1ccc(SC(C)c2nc(-c3ccccc3)no2)cc1 (configuration not stated)
CCc1nc(C)c(C#N)c2cc(OC)c(OC)cc12
CN(C)/C=C(\C#N)c1nc2ccccc2[nH]1
CCCCn1nnnc1SCC(=O)N1CCN(C(=O)c2ccco2)CC1
O=C(c1ccccc1)c1ccc(N2CCOCC2)c(NC(=O)c2ccco2)c1
CC(=O)Oc1ccc(CCC(C)OC(C)=O)cc1 (configuration not stated)
CC1(C)Cc2c(sc3c2c(=N)n(Cc2ccco2)c(=O)n3Cc2ccccc2)CO1
CCOc1cc(C2Nc3ccccc3C(=O)N2c2ccccc2OC)ccc1O (configuration not stated)
CCCCC(=O)NCCNc1nc2c(c(=O)n(C)c(=O)n2C)n1Cc1ccccc1
CCCc1cc(Nc2cccc(OC)c2)n2ncnc2n1
CCOC(=O)c1[nH]c(C)c(C(=O)Nc2ccc(C)c(Cl)c2)c1C
CCC(=O)N(Cc1ccco1)c1nc(-c2cc(OC)ccc2OC)cs1
CCOC(=O)C1CCN(c2c(NC3CCCc4ccccc43)c(=O)c2=O)CC1 (configuration not stated)
c1cc2c(cc1Nc1nc(-c3ccc4c(c3)OCO4)cs1)OCCO2
Cn1c(SCc2cccc3ccccc23)nnc1-c1ccco1
CCC1CCCCN1S(=O)(=O)c1ccc(C(=O)Nc2nnc(-c3cccs3)o2)cc1 (configuration not stated)
CSc1ccccc1NC(=O)CN(c1ccccc1)S(=O)(=O)N(C)C
CC(C)(C)C1=Nn2c(nnc2-c2n[nH]c3c2CCC3)SC1
COC(=O)c1[nH]c2cc(OC)ccc2c1NC(=O)CCN1CCCCC1
Cn1c(=O)[nH]c(=O)c2[nH]c(CN3CCN(C(=O)c4ccco4)CC3)nc21
COc1cc(C2N=C(c3ccccc3)NO2)cc(Br)c1O (configuration not stated)
CCNC(=O)C1CC(=O)N(Cc2ccc3c(c2)OCO3)C(=Nc2ccc(OCC)cc2)S1 (configuration not stated)
CCOc1ccccc1NC(=O)CCSc1nc2n[nH]c(C)c2c(=N)n1-c1ccccc1Cl
COC(=O)c1[nH]c2ccccc2c1NC(=O)CN1CCC(C(N)=O)(N2CCCCC2)CC1
Cn1c(=O)c2c(nc(NCCCO)n2CCc2ccccc2)n(C)c1=O
COc1ccc(CCn2c(N)c(C#N)c3nc4ccccc4nc32)cc1OC
COc1ccc(N2CCN(c3ncnc4c3cnn4-c3ccc(C)cc3C)CC2)cc1
Clc1ccc(Cl)c(-c2nn3c(Cn4cnc5ccccc54)nnc3s2)c1
N/C(Cn1nnc(-c2ccccc2)n1)=N\O
Cc1nc2sc3c(c2c(=O)o1)CCC3
Oc1c(C(c2ccccc2)N2CCc3ccccc3C2)sc2ncnn12 (configuration not stated)
COc1ccc2nc(CC(C)(C)CC(=O)O)c[n+]([O-])c2c1
O=C(COc1ccccc1Cl)NCc1ccco1
O=S(=O)(Nc1ccccn1)c1ccc(Oc2ccccc2)cc1
O=C(NC1CC1)c1cccc(Nc2ccc(-c3ccc4c(c3)OCCO4)nn2)c1
CCOc1ccc(NC(=O)CN2CCN(CC(=O)c3ccc(OCC)cc3)CC2)cc1
Cn1cccc1Cc1nnc(SCC(=O)N2CCOCC2)n1-c1ccc(F)cc1
Cc1cnc(C(=O)Nc2ccc(N3CCOCC3)cc2)cn1
Nc1nc(N2CCCCC2)nc(N(c2ccccc2)c2ccccc2)n1
CCCCc1c(O)nc(N2CCN(Cc3ccccc3)CC2)[nH]c1=O
Cc1cc(C)nc(SCc2nnc(SCc3ccccc3Cl)o2)n1
C/C(=C\c1cc(C(=O)O)c(C)o1)CO
O=C(O)/C=C/c1ccc(O)c(O)c1
Cc1nnc(NC(=O)C2CCCO2)s1 (configuration not stated)
O=C(Nc1sccc1C(=O)NCc1ccco1)c1cccnc1
Cc1cc(C)nc(NC(=O)c2ccc(OC(C)C)cc2)n1
O=S(=O)(Cc1ccc(Cl)cc1)Nc1ccc2c(c1)OCO2
O=C1c2ccccc2C(Nc2ccc(F)c(Cl)c2)N1Cc1ccco1 (configuration not stated)
O=C(CN(c1ccc(F)cc1)S(=O)(=O)c1ccc2c(c1)OCCO2)Nc1ccc2c(c1)OCO2
C/C(NC1CCCC1)=C(/C#N)C(N)=O
O=C(O)c1[nH]c2ccc(Cl)cc2c1CC(=O)N1CCN(C(=O)c2ccco2)CC1
O=S(=O)(Nn1cnnc1)c1ccccc1Cl
COc1ccc(OC)c(C2C(C(=O)Nc3cccnc3)=C(C)NC3=C2C(=O)CCC3)c1 (configuration not stated)
CCOC(=O)C(NC(=O)CC)(Nc1ccc(S(=O)(=O)Nc2onc(C)c2C)cc1)C(F)(F)F (configuration not stated)
Nc1ncnc2nc(SCCN3CCCCC3)[nH]c12
CCOC(=O)c1cccc(NC(=O)CSc2nc3cccnc3n2C)c1
CSc1ccc(Cn2nnc(C(=O)NCc3ccccc3)c2N)cc1
Cc1cc(C)nc(NS(=O)(=O)c2ccc(NC(=O)Cn3c(=O)oc4ccccc43)cc2)n1
O=C(c1ccco1)N1CCN(c2cccc(Cl)c2)CC1
Cc1cccn2c(=O)c3cc(C#N)c(=NC(=O)c4ccncc4)n(Cc4ccco4)c3nc12
Cn1c(C(=O)NCCN2CCN(c3ccccc3F)CC2)cc2c(=O)n(C)c3ccccc3c21
COc1ccc(C(=O)Cn2c(N3CCCCC3)nc3c2c(=O)n(C)c(=O)n3C)cc1OC
CCCC(=O)Nc1cccc(NC(=O)CN2CCN(c3ccccc3OC)CC2)c1
Cc1ccc(S(=O)(=O)N2CCCC2C(=O)n2nc(C)cc2C)cc1 (configuration not stated)
CCc1ccccc1NC(=O)CN(c1cccc(OC)c1)S(C)(=O)=O
Cc1ccc(C)c2[nH]c(=O)c(CCNC(=O)c3ccc(S(=O)(=O)N(C)C)cc3)cc12
COc1cccc(-c2nc(CS(=O)(=O)CC(=O)N3CCN(c4ccccn4)CC3)c(C)o2)c1
COc1ccc(Cc2nc(-c3ccc(NC(=O)c4cccnc4)cc3)no2)cc1
OC1(c2cccc(C(F)(F)F)c2)CCNCC1
CCOC(=O)c1cc2c(=O)n3ccccc3nc2n(CC(C)C)c1=NC(=O)c1ccco1
Cn1c(=O)c2c(nc(SCC(=O)NCc3ccc4c(c3)OCO4)n2Cc2ccccc2)n(C)c1=O
C=C(Cl)COc1ccc2c(C)cc(=O)oc2c1
COc1ccc(C(=O)Cn2nnc(-c3cccs3)n2)cc1
COC(=O)c1ccc(CSc2nc3c(cnn3-c3ccc(F)cc3)c(=O)[nH]2)o1
CCc1ccc2[nH]c(=O)c(C(c3nnnn3CC3CCCO3)N3CCN4CCCC4C3)cc2c1 (configuration not stated)
CN(C)S(=O)(=O)c1ccc(Oc2ccc(S(=O)(=O)N(C)C)cc2)cc1
CCC(C)NC(=O)CC1Oc2ccc(C)cc2NC1=O (configuration not stated)
Cc1cccc(NC(=O)c2cc(NC(=O)c3ccco3)ccc2N2CCCCC2)c1
CCOc1ccc2[nH]c(=O)c(C(c3nnnn3CC3CCCO3)N3CCc4ccccc4C3)cc2c1 (configuration not stated)
O=C(NCC1CCCO1)c1ccc(C(=O)NCC2CCCO2)cc1 (configuration not stated)
Cc1ccccc1Nc1nc(N)nc(CSCc2c(C)noc2C)n1
CCc1oc2ccccc2c1C(=O)c1cc(Br)c(O)c(Br)c1
COc1ccc(C2CC(c3ccc(Cl)cc3Cl)n3nc(N)nc3N2)cc1 (configuration not stated)
O=C(Cn1cc2c(n1)CCCCC2)N1CCc2ccccc21

inhibition, active:
CCc1ccc2[nH]c(=O)c(C(c3nnnn3CC3CCCO3)N3CCCc4ccccc43)cc2c1 (configuration not stated) 93.2%
Cn1nc(-c2ccc(N3CCCCC3)c(NC(=O)c3ccco3)c2)c2ccccc2c1=O 83.4%
CC1CCCN(S(=O)(=O)c2ccc(C(=O)Nc3nnc(-c4ccccc4Cl)o3)cc2)C1 (configuration not stated) 77.1%
CCOC(=O)c1sc(Nc2nc3c(OC)cccc3s2)nc1C 73.7%
COC(=O)c1cc(=O)n(Cc2ccc3c(c2)OCO3)c(=Nc2ccccc2)s1 96%
COc1ccc(-c2nc3c(c(=O)n(C)c(=O)n3C)n2CC2CC(c3ccccc3)=NO2)cc1OC (configuration not stated) 73.1%
COCC(C)NC(=O)CCS(=O)(=O)c1nc(-c2ccc(OC)cc2)cc(C(F)(F)F)n1 (configuration not stated) 91.4%
C=CS(=O)(=O)c1ccc(Oc2ccc(S(=O)(=O)C=C)cc2)cc1 100%
CC(C)n1c(=NC(=O)c2ccco2)c(C#N)cc2c(=O)n3ccccc3cc21 78.8%
Cc1cc(C)nc(SC2=CS(=O)(=O)c3ccccc32)n1 91%
COc1cc(C2Nc3cccc4cccc(c34)N2)cc(OC)c1O 73.4%
O=C(c1ccco1)N1CCN(c2c(-c3ccccc3)c3cc(Cl)ccc3[nH]c2=O)CC1 86.3%
CC(Oc1ccc(Cl)cc1Cl)c1nc(-c2ccc(NC(=O)c3cccnc3)cc2)no1 (configuration not stated) 72%
Cc1nnc(SC(=O)N2c3ccccc3Sc3ccccc32)s1 92.2%
